The target in assay [1] is Estrogen receptor (Homo sapiens) (UniProt P03372). In words: qHTS assay for small molecule agonists of estrogen receptor alpha signaling (AID 588514; calls by dose curve;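 note: 0% = vehicle only and 100% = reference agonist; nearly all actives have a fitted effect of over 70% in size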). The gist of the method:
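Cells were plated at 5000/well, incubated 4 hrs at 37 C, dosed with compound titration series, incubated 18 hrs at 37 C, loaded with CCF4 dye for 2 hrs at RT, then fluorescence was read.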
A general note: Quantitative high-throughput screening tests each substance at several concentrations.

Assay [2] deals with Glucocorticoid receptor (Homo sapiens) (UniProt P04150). In words: qHTS assay for small molecule agonists of glucocorticoid receptor signaling (AID 588532; active = well fitted curve in the direction sought with a large enough effect in the signal ratio, with a control signal flat; the % refers to the signal ratio;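 note: 100% = dexamethasone at 0.1 µM and 0% = DMSO only wells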). Conditions: HeLa MMTV-bla, beta-lactamase ratio, agonist, 18 h; activation: stronger effect = higher value, percent of dexamethasone control, DMSO zero. The gist of the method:
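Agonist-mode qHTS: GRE-driven beta-lactamase in HeLa cells exposed 18 h to titrated compounds (up to 92 uM), then CCF4 ratio read after 2 h at RT; Hill-fitted EC50, efficacy relative to 0.1 uM dexamethasone.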

For assay [3] the target is unchanged. In words: qHTS assay for small molecule antagonists of glucocorticoid receptor signaling (AID 588533; active = well fitted inhibition curve with a large enough effect in the signal ratio, with a control signal flat, not every such curve was filed as active; the % refers to the signal ratio;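 note: cells stimulated with 2 nM dexamethasone as agonist; % is set by controls: 0 for no effect and ±100 for the full control effect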). Summed up:
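Antagonist-mode qHTS: compound titrations added to GRE-bla HeLa cells, then dexamethasone 2 nM final; 18 h, 37 C. CCF4 FRET fluorescence normalized to dexamethasone and DMSO; IC50 from Hill fit.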

Assay [4] addresses Peroxisome proliferator-activated receptor delta (Homo sapiens) (UniProt Q03181). In words: qHTS assay for small molecule agonists of peroxisome proliferator-activated receptor delta signaling (AID 588534; calls by dose curve;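 note: 0% = DMSO basal wells and 100% = positive control agonist at 10 µM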). Summed up: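 Fluorescence from CCF4 substrate cleavage by beta-lactamase reporter, read 2 hrs at RT, measured agonist activity. Compounds were tested with 18 hrs exposure at 37 C. Concentration-response data fitted to Hill equation.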

Assay [5] concerns the target Peroxisome proliferator-activated receptor gamma (Homo sapiens) (UniProt P37231). In words: qHTS assay for small molecule agonists of peroxisome proliferator-activated receptor gamma signaling (AID 588536; active = well fitted curve in the direction sought with a large enough effect in the signal ratio, with a control signal flat, not every such curve was filed as active; the % refers to the signal ratio;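 note: 0% = DMSO basal wells and 100% = rosiglitazone at 2 µM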). The gist of the method: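 GeneBLAzer PPAR-gamma-UAS-bla HEK293 cells in 1% charcoal/dextran-treated FBS medium were treated 16 h at 37 C with compounds. Beta-lactamase activity was read by CCF4 ratio (460/530 nm). Response was normalized to 2 uM rosiglitazone (100%) and DMSO, then Hill-fitted for EC50 and efficacy.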

Assay [6] has as its target Retinoic acid receptor RXR-alpha (Homo sapiens) (UniProt P19793). In words: qHTS assay for small molecule agonists of retinoid X receptor alpha signaling (AID 588544; calls by dose curve;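 note: 0% = DMSO basal wells and 100% = reference agonist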).
In assay [7] the target is Thyroid hormone receptor beta (Homo sapiens) (UniProt P10828). In words: qHTS assay for small molecule agonists of thyroid hormone receptor beta signaling (AID 588545; calls by dose curve). Summed up: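 In this cell-based screen, titrated compounds act on HEK 293 cells held in medium with 2% charcoal/dextran FBS, NEAA and pyruvate for 18 hrs at 37 C. Responses are expressed relative to T3 (10 nM) as 100% and basal DMSO as 0%.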

Assay [8] can be described thus: qHTS assay for small molecule antagonists of retinoid X receptor alpha signaling (AID 588546; active = well fitted inhibition curve with a large enough effect in the signal ratio, with a control signal flat, not every such curve was filed as active; the % refers to the signal ratio;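 note: cells stimulated with 9-cis-retinoic acid as agonist; % is set by controls: 0 for no effect and ±100 for the full control effect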). Conditions: HEK293T RXRa-UAS-bla, beta-lactamase ratio, antagonist mode; measured here: W530 green channel, cytotoxicity proxy. The gist of the method:
(§1)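 Beta-lactamase reporter inhibition, read as CCF4 fluorescence ratio (ex 405, em 460/530 nm) after 2 h at RT. HEK293T UAS-bla cells, 2500/well, were stimulated with 9-cis-RA at 500 or 100 nM final alongside test compound for 18 h at 37 C.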

The target of assay [9] is Retinoic acid receptor RXR-alpha (Homo sapiens) (UniProt P19793). The assay is described as above. The note with it: HEK293T RXRa-UAS-bla, beta-lactamase ratio, antagonist mode. Summed up: as §1
Assay [10] has as its target Thyroid hormone receptor beta (Homo sapiens) (UniProt P10828). In words: qHTS assay for small molecule antagonists of thyroid hormone receptor beta signaling (AID 588547; active = well fitted inhibition curve with a large enough effect in the signal ratio, with a control signal flat, not every such curve was filed as active; the % refers to the signal ratio;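 note: cells stimulated with 0.4 nM T3 agonist during compound exposure; series mostly up to about 77 µM; % is set by controls: 0 for no effect and ±100 for the full control effect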). The note with it: TR-UAS-bla HEK293, beta-lactamase ratio, antagonist mode, 18 h. Summed up:
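Inhibition of T3-driven (0.4nM final) beta-lactamase reporter activity was measured over 0.59 nM to 92 uM compound after 18 h at 37 C. The cells were GripTite HEK293 TR-UAS-bla in charcoal/dextran-stripped serum, with CCF4 ratio read-out and IC50 from Hill fits.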

The nature of assay [11]: qHTS assay for small molecule activators of the p53 signaling pathway (AID 651743; active = well fitted activation curve with a large enough effect in the signal ratio, not every such curve was filed as active; the % refers to the signal ratio; note: series mostly up to about 92 µM; % of control where 0% means no effect). The note with it: HCT-116 p53RE-bla, beta-lactamase FRET ratio, 16 h; activation: stronger effect = higher value. Summed up: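 Read-out is fluorescence intensity from the LiveBLAzer B/G FRET substrate, added for 2 hours at room temperature after HCT-116 p53RE-bla cells had been incubated with compounds for 16 hours at 37 C.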

The target in assay [12] is Peroxisome proliferator-activated receptor alpha (Homo sapiens) (UniProt Q07869). In words: qHTS assay for small molecule agonists of the peroxisome proliferator-activated receptor alpha (PPARalpha) signaling pathway (AID 651778). Note: % of control where 0% means no effect. The note with it: PathHunter PPARalpha complementation, chemiluminescence, 6 h; max response: stronger effect = higher value. Summed up: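 Chemiluminescence from complemented enzyme reported PPARalpha activation in cells after 6 hr of compound treatment at 37 C. The detection reagent was incubated for 60 min at room temperature, and compounds were scored as agonists.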

Assay [13] in a line: qHTS assay for small molecule agonists of the antioxidant response element (ARE) signaling pathway measured by Nrf2-dependant transcriptional activity - cell viability counter screen (AID 720653; active = well fitted curve in the direction sought with a large enough effect in the repeat runs; an effect the other way counts as inactive or inconclusive; note: % is set by controls: 0 for no effect and ±100 for the full control effect). Conditions: ARE-bla HepG2 viability, CellTiter-Glo ATP luminescence, 16 h; max response: stronger effect = lower value. Summed up:
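Cytotoxicity counter screen: intracellular ATP quantified by CellTiter-Glo luminescence in the same ARE-bla HepG2 plates, after 16 h compound exposure and a 2 h beta-lactamase substrate step.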

The nature of assay [14]: qHTS assay for cell viability of HEK293 cells (AID 743288). Note: % is set by controls: 0 for no effect and ±100 for the full control effect; nearly all actives have a fitted effect of over 50% in size. The note with it: ATP luminescence (CellTiter-Glo), 18 h; max response: stronger effect = lower value. Summed up: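 Environmental chemicals tested in qHTS format against parental HEK293 cells; 18 h treatment, 37 C; read-out ATP luminescence (CellTiter-Glo), 30 min RT development.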
Assay [15] is described as follows: qHTS assay for cell viability of the p53RE-bla HCT-116 cell line (AID 743292). Note: % is set by controls: 0 for no effect and ±100 for the full control effect; nearly all actives have a fitted effect of over 55% in size. Summed up: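 ATP-based luminescence, 16 h compound exposure at 37 C, p53RE-bla HCT-116 cells at 4,000/well.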
A short description of assay [16]: qHTS assay for environmental chemicals that activate the Aryl hydrocarbon Receptor (AhR) signaling pathway (AID 651777). Note: % of control where 0% means no effect; nearly all actives have a fitted effect of over 15% in size. The note with it: 1A2-DRE human hepatoma cells, luciferase, 24 h; activation: stronger effect = higher value. The gist of the method:
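Reporter gene assay: hepatoma cells with DRE/CYP1A2-luciferase, 24 hr compound incubation at 37 C, 5% CO2, luminescence after One-Glo (30 min, RT).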

A short description of assay [17]: qHTS assay for small molecule agonists of the antioxidant response element (ARE) signaling pathway measured by Nrf2-dependant transcriptional activity (AID 720636; active = well fitted curve in the direction sought with a large enough effect in the repeat runs; an effect the other way counts as inactive or inconclusive;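 note: HepG2 cells with an ARE-driven luciferase reporter; % of control where 0% means no effect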). Summed up: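 Nrf2-dependent transcription is measured in ARE-luc HepG2 cells: compound is applied for 16 hr at 37 C after a 6 hr attachment period, and luciferase activity is quantified by luminescence using ONE-Glo.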

The target in assay [18] is Nuclear receptor subfamily 1 group I member 2 (Rattus norvegicus) (UniProt Q9R1A7). In words: qHTS assay for small molecule activators of the rat pregnane X receptor (rPXR) signaling pathway (AID 651751; call rule not given here; note: 0% is about no effect). Conditions: rPXR reporter cells, luciferase (One-Glo), 24 h.
Assay [19] can be described thus: qHTS assay for small molecule antagonists of peroxisome proliferator-activated receptor delta signaling (AID 588535; active = well fitted inhibition curve with a large enough effect in the signal ratio, with a control signal flat, not every such curve was filed as active; the % refers to the signal ratio;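 for max response: cells co-treated with a PPAR-delta agonist as stimulator during compound exposure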). The note with it: HEK293T PPARd-UAS-bla, beta-lactamase FRET ratio, 18 h; 460 nm channel. The gist of the method:
(§2)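 HEK293T PPAR-delta-UAS-bla cells, 4000/well, 2% charcoal/dextran FBS; 5 h 37 C; cpd titration; 18 h 37 C; CCF4 2 h RT; FI 460/530 nm; Hill fit → IC50, efficacy.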

In assay [20] the target is Peroxisome proliferator-activated receptor delta (Homo sapiens) (UniProt Q03181). Described as above. The gist of the method: as §2

Results filed as inconclusive are left out. Calls of active or inactive are those of the source. Unless noted, calls come from the whole dose curve; as a rule, active = well fitted curve in the direction sought with a large enough effect; inconclusive = small, poorly fitted or top-dose-only effect, or another doubt; inactive = no such curve, though single readings can be large; an effect the other way counts as inactive or inconclusive.

Thyroid hormone receptor beta (Homo sapiens), sequence (P10828 whole entry, looked up): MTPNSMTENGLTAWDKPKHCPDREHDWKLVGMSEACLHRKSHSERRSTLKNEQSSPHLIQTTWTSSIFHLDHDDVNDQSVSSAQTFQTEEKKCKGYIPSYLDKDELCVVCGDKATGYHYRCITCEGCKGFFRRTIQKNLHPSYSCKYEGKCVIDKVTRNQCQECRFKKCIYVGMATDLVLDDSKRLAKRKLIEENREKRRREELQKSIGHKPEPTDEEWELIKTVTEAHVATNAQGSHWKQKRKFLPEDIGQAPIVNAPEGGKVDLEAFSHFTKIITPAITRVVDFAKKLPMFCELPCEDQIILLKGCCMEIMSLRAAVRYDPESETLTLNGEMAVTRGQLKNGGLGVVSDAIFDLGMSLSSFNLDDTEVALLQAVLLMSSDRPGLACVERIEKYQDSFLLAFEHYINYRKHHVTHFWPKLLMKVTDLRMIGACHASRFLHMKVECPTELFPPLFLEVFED
Peroxisome proliferator-activated receptor gamma (Homo sapiens), sequence (P37231 whole entry, looked up): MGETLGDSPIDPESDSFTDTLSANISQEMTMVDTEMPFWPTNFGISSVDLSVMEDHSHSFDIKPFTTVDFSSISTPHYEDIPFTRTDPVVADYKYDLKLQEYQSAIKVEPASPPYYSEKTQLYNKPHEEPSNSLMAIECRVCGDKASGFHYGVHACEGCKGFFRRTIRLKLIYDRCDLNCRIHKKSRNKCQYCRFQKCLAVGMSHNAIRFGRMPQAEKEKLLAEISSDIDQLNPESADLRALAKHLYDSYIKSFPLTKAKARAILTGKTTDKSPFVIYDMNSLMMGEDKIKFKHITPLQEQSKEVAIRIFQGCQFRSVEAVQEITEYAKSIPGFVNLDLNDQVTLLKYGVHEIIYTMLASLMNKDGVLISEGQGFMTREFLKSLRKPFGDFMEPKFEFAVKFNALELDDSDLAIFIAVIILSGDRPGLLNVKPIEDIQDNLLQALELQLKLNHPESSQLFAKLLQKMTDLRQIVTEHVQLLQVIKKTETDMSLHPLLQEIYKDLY
Glucocorticoid receptor (Homo sapiens), sequence (P04150 whole entry, looked up): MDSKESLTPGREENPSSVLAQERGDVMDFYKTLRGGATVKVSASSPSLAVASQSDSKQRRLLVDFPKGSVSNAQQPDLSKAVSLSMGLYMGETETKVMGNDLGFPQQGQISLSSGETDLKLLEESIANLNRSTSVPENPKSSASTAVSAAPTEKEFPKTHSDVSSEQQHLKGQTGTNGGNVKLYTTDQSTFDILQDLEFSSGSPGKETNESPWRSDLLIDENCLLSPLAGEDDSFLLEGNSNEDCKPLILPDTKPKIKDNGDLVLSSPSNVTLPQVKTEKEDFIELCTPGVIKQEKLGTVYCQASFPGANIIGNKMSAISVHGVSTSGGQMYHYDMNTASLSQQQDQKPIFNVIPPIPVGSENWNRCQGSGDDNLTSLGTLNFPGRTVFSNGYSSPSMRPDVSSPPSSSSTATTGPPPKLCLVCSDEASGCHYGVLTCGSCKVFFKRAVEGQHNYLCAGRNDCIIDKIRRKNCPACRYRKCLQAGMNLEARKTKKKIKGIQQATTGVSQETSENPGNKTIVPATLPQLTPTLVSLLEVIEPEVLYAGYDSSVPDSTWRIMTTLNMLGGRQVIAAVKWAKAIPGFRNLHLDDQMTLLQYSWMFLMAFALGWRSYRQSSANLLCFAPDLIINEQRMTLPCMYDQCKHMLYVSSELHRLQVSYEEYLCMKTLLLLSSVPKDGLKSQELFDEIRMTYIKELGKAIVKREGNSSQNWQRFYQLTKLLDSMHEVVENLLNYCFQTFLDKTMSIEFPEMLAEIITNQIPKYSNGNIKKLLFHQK
Peroxisome proliferator-activated receptor delta (Homo sapiens), sequence (Q03181 whole entry, looked up): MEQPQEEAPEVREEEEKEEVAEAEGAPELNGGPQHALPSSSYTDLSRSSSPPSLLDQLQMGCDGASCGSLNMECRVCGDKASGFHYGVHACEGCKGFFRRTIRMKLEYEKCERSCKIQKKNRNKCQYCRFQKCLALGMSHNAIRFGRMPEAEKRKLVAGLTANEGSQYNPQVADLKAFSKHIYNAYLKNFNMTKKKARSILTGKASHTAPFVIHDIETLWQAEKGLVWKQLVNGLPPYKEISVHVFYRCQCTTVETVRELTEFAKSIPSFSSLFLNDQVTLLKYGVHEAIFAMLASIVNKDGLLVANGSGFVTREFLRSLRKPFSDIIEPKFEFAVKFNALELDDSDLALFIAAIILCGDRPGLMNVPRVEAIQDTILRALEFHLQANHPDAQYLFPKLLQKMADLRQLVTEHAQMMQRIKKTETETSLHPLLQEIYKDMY
Retinoic acid receptor RXR-alpha (Homo sapiens), sequence (P19793 whole entry, looked up): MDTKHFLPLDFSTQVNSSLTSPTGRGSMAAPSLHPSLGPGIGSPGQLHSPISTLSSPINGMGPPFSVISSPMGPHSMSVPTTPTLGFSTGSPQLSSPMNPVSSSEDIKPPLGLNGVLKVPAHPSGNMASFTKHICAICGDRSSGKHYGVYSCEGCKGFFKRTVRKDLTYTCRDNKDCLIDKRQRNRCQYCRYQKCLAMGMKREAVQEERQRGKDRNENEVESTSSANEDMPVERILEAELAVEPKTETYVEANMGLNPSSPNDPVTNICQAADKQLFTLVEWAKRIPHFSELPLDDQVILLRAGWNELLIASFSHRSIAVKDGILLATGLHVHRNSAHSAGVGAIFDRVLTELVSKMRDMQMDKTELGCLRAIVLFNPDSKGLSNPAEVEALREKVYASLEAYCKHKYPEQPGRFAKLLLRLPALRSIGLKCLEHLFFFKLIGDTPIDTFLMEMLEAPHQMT
Peroxisome proliferator-activated receptor alpha (Homo sapiens), sequence (Q07869 whole entry, looked up): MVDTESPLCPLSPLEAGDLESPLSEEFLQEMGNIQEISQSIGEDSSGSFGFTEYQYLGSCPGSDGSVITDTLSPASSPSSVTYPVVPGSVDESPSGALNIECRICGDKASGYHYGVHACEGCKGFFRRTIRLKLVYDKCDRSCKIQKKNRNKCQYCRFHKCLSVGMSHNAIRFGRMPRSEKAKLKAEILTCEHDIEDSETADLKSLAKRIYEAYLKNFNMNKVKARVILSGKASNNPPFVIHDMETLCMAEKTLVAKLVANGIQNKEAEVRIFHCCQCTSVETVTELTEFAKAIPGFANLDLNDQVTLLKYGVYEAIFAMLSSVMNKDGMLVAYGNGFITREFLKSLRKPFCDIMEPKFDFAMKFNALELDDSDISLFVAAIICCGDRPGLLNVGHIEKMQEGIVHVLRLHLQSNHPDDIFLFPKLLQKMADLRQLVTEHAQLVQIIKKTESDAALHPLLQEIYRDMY
Nuclear receptor subfamily 1 group I member 2 (Rattus norvegicus), sequence (Q9R1A7 whole entry, looked up): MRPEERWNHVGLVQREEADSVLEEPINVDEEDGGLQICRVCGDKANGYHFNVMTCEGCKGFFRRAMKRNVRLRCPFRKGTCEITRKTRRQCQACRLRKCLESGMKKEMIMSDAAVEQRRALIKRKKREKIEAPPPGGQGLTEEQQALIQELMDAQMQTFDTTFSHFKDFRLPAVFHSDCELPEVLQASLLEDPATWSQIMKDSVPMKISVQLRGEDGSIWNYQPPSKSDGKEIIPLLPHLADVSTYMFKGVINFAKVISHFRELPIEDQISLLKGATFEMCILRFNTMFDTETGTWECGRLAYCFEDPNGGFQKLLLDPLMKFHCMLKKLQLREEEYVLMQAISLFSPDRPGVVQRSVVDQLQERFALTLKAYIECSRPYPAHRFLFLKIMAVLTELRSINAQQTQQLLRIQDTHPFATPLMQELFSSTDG
Estrogen receptor (Homo sapiens), sequence (P03372 whole entry, looked up): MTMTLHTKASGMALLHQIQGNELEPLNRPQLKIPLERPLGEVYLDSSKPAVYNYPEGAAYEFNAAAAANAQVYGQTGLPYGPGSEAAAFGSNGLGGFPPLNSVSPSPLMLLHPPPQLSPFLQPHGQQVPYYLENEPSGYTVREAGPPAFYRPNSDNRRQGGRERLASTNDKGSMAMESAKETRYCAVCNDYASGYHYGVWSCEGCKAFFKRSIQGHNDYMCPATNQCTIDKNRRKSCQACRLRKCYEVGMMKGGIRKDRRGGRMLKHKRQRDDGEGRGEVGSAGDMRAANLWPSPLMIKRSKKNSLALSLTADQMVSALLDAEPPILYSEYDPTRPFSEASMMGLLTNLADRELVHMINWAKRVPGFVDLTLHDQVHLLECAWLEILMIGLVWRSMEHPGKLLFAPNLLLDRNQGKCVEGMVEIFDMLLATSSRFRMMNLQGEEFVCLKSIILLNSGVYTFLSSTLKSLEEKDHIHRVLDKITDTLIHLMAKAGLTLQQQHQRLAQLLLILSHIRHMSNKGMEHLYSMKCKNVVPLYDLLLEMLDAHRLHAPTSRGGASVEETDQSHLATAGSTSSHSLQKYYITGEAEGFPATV

Regarding `CC1=C(C(=O)Nc2ccccc2)SCCO1`, the Potency result in [1], in [3], in [5], in [6], in assay [7] and in assay [15] was “inactive” throughout. Also, the values for the activation in assay [2] and in assay [11] were -5.7% (inactive) and 1.21% (inactive), respectively. Besides, in assay [4], the result was inactive. For the same molecule, the max response in assay [8] was -5.88%; in assay [9], -6.74% (inactive); in assay [12], -3.16% (inactive); in [13], -4.21% (inactive); in [14], -15.4% (inactive). Moreover, in [10], the activity change % (negative = inhibition) is 3.71% (inactive).
Regarding `CC(Oc1ccc(Cl)cc1Cl)C(=O)O` (stereo unspecified), the activation in assay [2] was 6.74% (inactive); in assay [11], 0.243% (inactive); in assay [16], -1.09% (inactive). The Potency result in assay [3], in assay [6], in assay [7], in assay [17] and in [15] was “inactive” in each case. Moreover, the max response is 2.43% in [8]; 0.174% (inactive) in assay [12]; 8.84% (inactive) in assay [13]; -4.02% (inactive) in assay [14]; -2.29% (inactive) in assay [18].
With `CCOP(=S)(NC(C)C)Oc1ccccc1C(=O)OC(C)C` (stereo unspecified), the activation in assay [2] was -0.106% (inactive); in [16], 4.48% (inactive). Moreover, the Potency result in [3], in assay [20], in assay [5], in assay [7] and in assay [17] was “inactive” each time. Further, the call in assay [4] was inactive. Besides, the max response is -3.59% in [19]; -9.07% in assay [8]; -31.4% (inactive) in assay [9]; -0.429% (inactive) in assay [12]; -14.9% (inactive) in assay [13]; -18.9% (inactive) in [14]. The activity change % (negative = inhibition) in [10] is 1.38% (inactive).
`Nc1cnn(-c2ccccc2)c(=O)c1Cl`: the values for the activation in [2], in assay [11] and in [16] were -1.22% (inactive), -0.0509% (inactive) and 6.85% (inactive), respectively. In addition, the Potency entry in assay [3], in [20], in [5], in assay [6], in assay [7] and in assay [17] was “inactive” each time. Also, the Potency result in assay [15] is “inactive”. Moreover, the outcome in assay [4] was inactive. Also, the max response in assay [19] was 13.7%; in assay [8], -1.68%; in [9] it was -7.65% (inactive); in assay [12], -1.54% (inactive); in [13], 11.3% (inactive); in [14] it was -10.4% (inactive). Further, the max response in assay [18] was 4.89% (inactive). In assay [10], the activity change % (negative = inhibition) was -13.7% (inactive).
For `CNC(=O)/C=C(\C)OP(=O)(OC)OC`, the activation in assay [2] was -1.15% (inactive); in assay [16] it was 7.36% (inactive). Moreover, in assay [4], the outcome was inactive. Further, the max response in assay [19] was 32.8%; in [8], -16.8%; in [9], -15.9% (inactive); in assay [12] it was -1.97% (inactive); in assay [13], -10% (inactive); in assay [14], -10.5% (inactive). Moreover, the max response in assay [18] is 0.645% (inactive). Besides, the Potency result in assay [20], in assay [5], in assay [6], in assay [7] and in [15] was “inactive” in each case. The activity change % (negative = inhibition) in [10] was -12.7% (inactive).
Take `CCCN(CCC)c1c([N+](=O)[O-])cc(C(F)(F)F)c(N)c1[N+](=O)[O-]`: the outcome in assay [4] was inactive.
In the case of `CCOP(=O)(OCC)Oc1ccc2c(C)c(Cl)c(=O)oc2c1`, the Potency entry in [1], in assay [3], in assay [20], in [6], in assay [17] and in [15] was “inactive” each time. The activation in [2] is -3.39% (inactive); in [16], 0.485% (inactive). The molecule was called inactive in assay [4]. Besides, the max response in [19] was 36%; in assay [8], -10.4%; in [9], -0.0168% (inactive); in assay [12] it was -3.26% (inactive); in assay [13], -2.45% (inactive); in assay [14] it was -8.63% (inactive). Further, in assay [18], the max response was 12.3% (inactive). In assay [10], the activity change % (negative = inhibition) is -0.271% (inactive).

The values above are taken from PubChem BioAssay (NCATS).
